Consider four compounds from PubChem BioAssay (EPA / NIEHS).

Calls of active or inactive are those of the source. How the source made its calls: active means hit-call score of the fitted dose curve at least 0.9, where 1 is the maximum; inactive means score below 0.9.

Holding throughout (details): mRNA level, 48 h; actives raise or lower the signal
Read-out in experiment [1]: Glutathione S-transferase M3 (GSTM3), GSTM3 (gene 2947)
Kind of experiment: LTEA_HepaRG_GSTM3: Life Technologies and Expression Analysis (LTEA) Assay for Glutathione S-transferase M3 (GSTM3) using HepaRG (AID 2283501). Summed up:
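HepaRG, plated 48 h, then serum-free induction medium; test chemical 48 h, duplicate; 100 uM top, half-log x8, 0.5% DMSO. Read-out: GSTM3 mRNA (TaqMan qRT-PCR, Fluidigm array). Bidirectional fit vs DMSO.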

Read-out in experiment [2]: Heat shock 70 kDa protein 1 (HSPA1A), gene 3303
The experiment in a line: LTEA_HepaRG_HSPA1A: Life Technologies and Expression Analysis (LTEA) Assay for Heat shock 70 kDa protein 1 (HSPA1A) using HepaRG (AID 2283502). Summed up: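 Readout is HSPA1A transcript level by microfluidic qRT-PCR, normalized to three housekeeping genes and analysed for gain or loss of signal relative to 0.5% DMSO. Human HepaRG cultures received test chemicals for 48 h at up to 100 uM.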

Read-out in experiment [3]: Hypoxia-inducible factor 1-alpha (Homo sapiens) (UniProt Q16665)
The experiment in a line: LTEA_HepaRG_HIF1A: Life Technologies and Expression Analysis (LTEA) Assay for Hypoxia-inducible factor 1 (HIF1A) Trancription factor using HepaRG (AID 2283503). A digest of the protocol: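 Differentiated HepaRG cells in serum-free induction medium exposed 48 h, in duplicate, to 8-point half-log series from 100 uM in 0.5% DMSO. HIF1A mRNA measured by TaqMan qRT-PCR, normalized to ACTB/GAPDH/POLR2A, fitted bidirectionally versus DMSO.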

Read-out in experiment [4]: 3-Hydroxy-3-Methylglutaryl-CoA Synthase 2 (HMGCS2), HMGCS2 (gene 3158)
Kind of experiment: LTEA_HepaRG_HMGCS2: Life Technologies and Expression Analysis (LTEA) Assay for 3-Hydroxy-3-Methylglutaryl-CoA Synthase 2 (HMGCS2) using HepaRG (AID 2283504). A digest of the protocol:
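HepaRG, plated 48 h then switched to serum-free induction media; cmpd 8-pt, max 100 uM, 1/2-log, 0.5% DMSO, n=2, 48 h. HMGCS2 mRNA by Fluidigm TaqMan qRT-PCR, ACTB/GAPDH/POLR2A norm; bidirectional fit vs DMSO.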

Read-out in the next experiment: HGF (gene 3082)
The experiment in a line: LTEA_HepaRG_HGF: Life Technologies and Expression Analysis (LTEA) Assay for Hepatocyte Growth Facto (HGF) using HepaRG (AID 2283505). A digest of the protocol:
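Read-out is HGF transcript level by qRT-PCR, normalized to three housekeeping genes, fitted bidirectionally against 0.5% DMSO vehicle. Human HepaRG cells received test chemicals for 48 h at up to 100 uM.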

Read-out in experiment [5]: Insulin Like Growth Factor 1 (IGF1), IGF1 (gene 3479)
The experiment in a line: LTEA_HepaRG_IGF1: Life Technologies and Expression Analysis (LTEA) Assay for Insulin Like Growth Factor 1 (IGF1) using HepaRG (AID 2283506). Summed up:
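HepaRG, plated 48 h, then switched to serum-free induction media; test chemical 8-pt half-log from 100 uM (0.5% DMSO), duplicate, 48 h. Lysis in RLT, TaqMan qRT-PCR, norm. ACTB/GAPDH/POLR2A. Bidirectional fit vs DMSO.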

Read-out in experiment [6]: Insulin-like growth factor-binding protein 1 (IGFBP1), IGFBP1 (gene 3484)
The experiment in a line: LTEA_HepaRG_IGFBP1: Life Technologies and Expression Analysis (LTEA) Assay for Insulin-like growth factor-binding protein 1 (IGFBP1) using HepaRG (AID 2283508). A digest of the protocol: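 Thawed HepaRG cells are plated for 48 h, switched to serum-free induction medium, then dosed in duplicate for another 48 h (100 uM top, half-log steps). Lysates in RLT go to qRT-PCR, and gain or loss of signal is fitted relative to vehicle.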

Read-out in experiment [7]: Interleukin 6 (IL6), IL6 (gene 3569)
Kind of experiment: LTEA_HepaRG_IL6: Life Technologies and Expression Analysis (LTEA) Assay for Interleukin 6 (IL6) using HepaRG (AID 2283509). A digest of the protocol:
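Differentiated human HepaRG cells, plated 48 h then switched to serum-free induction medium, were exposed in duplicate for 48 h to eight half-log concentrations up to 100 uM in 0.5% DMSO. IL6 mRNA measured by qRT-PCR, normalized to ACTB/GAPDH/POLR2A.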

Read-out in experiment [8]: Potassium channel subfamily K member 1 (KCNK1), KCNK1 (gene 3775)
The experiment in a line: LTEA_HepaRG_KCNK1: Life Technologies and Expression Analysis (LTEA) Assay for Potassium channel subfamily K member 1 (KCNK1) using HepaRG (AID 2283511). Summed up:
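Differentiated human HepaRG cells in serum-free induction medium were exposed in duplicate for 48 h to 8 half-log concentrations up to 100 uM in 0.5% DMSO. KCNK1 mRNA was measured by TaqMan qRT-PCR, normalized to ACTB, GAPDH and POLR2A, and fitted bidirectionally versus DMSO.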

Read-out in experiment [9]: Keratin 19 (KRT19), KRT19 (gene 3880)
The experiment in a line: LTEA_HepaRG_KRT19: Life Technologies and Expression Analysis (LTEA) Assay for Keratin 19 (KRT19) using HepaRG (AID 2283512). A digest of the protocol: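 KRT19 transcript levels, measured by Fluidigm qRT-PCR against three housekeeping genes, are fitted for gain or loss of signal relative to DMSO. Human HepaRG cells receive test chemicals (top 100 uM, half-log steps, 0.5% DMSO) for 48 hours.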

Read-out in experiment [10]: JUN Transcription Factor, JUN (gene 3725)
The experiment in a line: LTEA_HepaRG_JUN: Life Technologies and Expression Analysis (LTEA) Assay for JUN Transcription Factor using HepaRG (AID 2283513). A digest of the protocol:
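Cells plated 48 h, medium switched to serum-free induction medium, then dosed 48 h (100 uM top, half-log dilutions, 0.5% DMSO). RNA isolated; JUN measured by qRT-PCR against three housekeeping genes; gain or loss fitted relative to DMSO.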

Read-out in experiment [11]: Lipase C (LIPC), LIPC (gene 3990)
Kind of experiment: LTEA_HepaRG_LIPC: Life Technologies and Expression Analysis (LTEA) Assay for Lipase C (LIPC) using HepaRG (AID 2283514). Summed up:
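Differentiated human HepaRG cells in serum-free induction medium were exposed in duplicate for 48 h to eight concentrations (top 100 uM, half-log steps, 0.5% DMSO). LIPC mRNA was quantified by TaqMan qRT-PCR, normalized to ACTB, GAPDH and POLR2A, with bidirectional fitting versus DMSO.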

Read-out in experiment [12]: Lipoprotein lipase (LPL), LPL (gene 4023)
The experiment in a line: LTEA_HepaRG_LPL: Life Technologies and Expression Analysis (LTEA) Assay for Lipoprotein lipase (LPL) using HepaRG (AID 2283515). A digest of the protocol: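 Differentiated human HepaRG cells in serum-free induction medium were exposed in duplicate for 48 h to eight half-log concentrations (top 100 uM) in 0.5% DMSO. LPL mRNA was quantified by TaqMan qRT-PCR, normalized to ACTB, GAPDH and POLR2A.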

Read-out in experiment [13]: MicroRNA 122 (MIR122), gene 406906
Kind of experiment: LTEA_HepaRG_MIR122: Life Technologies and Expression Analysis (LTEA) Assay for MicroRNA 122 (MIR122) using HepaRG (AID 2283516). Further: the transcript read is the microRNA miR-122. Summed up:
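HepaRG plated 48 h, switched to serum-free induction medium, then treated in duplicate for 48 h (100 uM top, half-log steps, 0.5% DMSO vehicle). RNA isolated, qRT-PCR performed, concentration-response fitted both directions relative to DMSO.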

Read-out in experiment [14]: matrix metalloproteinase-10 (MMP10), MMP10 (gene 4319)
The experiment in a line: LTEA_HepaRG_MMP10: Life Technologies and Expression Analysis (LTEA) Assay for matrix metalloproteinase-10 (MMP10) using HepaRG (AID 2283517). A digest of the protocol:
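HepaRG, collagen I, ~100,000 cells/well; serum-free induction medium; 48 h exposure, duplicate, 8-pt half-log to 100 uM, 0.5% DMSO. Readout: TaqMan qRT-PCR, normalized to ACTB/GAPDH/POLR2A; bidirectional fit vs DMSO.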

Read-out in a further experiment: MYC, MYC (gene 4609)
Kind of experiment: LTEA_HepaRG_MYC: Life Technologies and Expression Analysis (LTEA) Assay for MYC using HepaRG (AID 2283518). A digest of the protocol: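 HepaRG, ~100,000 cells/well, collagen I; 48 h plating; serum-free induction medium; 48 h dosing, duplicate, 100 uM top, half-log, 0.5% DMSO; total RNA → qRT-PCR MYC; gain/loss fit vs DMSO.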

Read-out in experiment [15]: Paternally Expressed 10 (PEG10), PEG10 (gene 23089)
The experiment in a line: LTEA_HepaRG_PEG10: Life Technologies and Expression Analysis (LTEA) Assay for Paternally Expressed 10 (PEG10) using HepaRG (AID 2283520). A digest of the protocol: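 HepaRG, 48 h post-plating → serum-free induction medium → 48 h chemical exposure (duplicate, 8-pt, max 100 uM, half-log, 0.5% DMSO) → lysis in RLT → TaqMan qRT-PCR for PEG10, ACTB/GAPDH/POLR2A normalisation.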

Read-out in experiment [16]: Intercellular Adhesion Molecule 1 (ICAM1), ICAM1 (gene 3383)
Kind of experiment: LTEA_HepaRG_ICAM1: Life Technologies and Expression Analysis (LTEA) Assay for Intercellular Adhesion Molecule 1 (ICAM1) using HepaRG (AID 2283507). A digest of the protocol:
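Readout is qRT-PCR mRNA level, normalized to three housekeeping genes and fitted bidirectionally against 0.5% DMSO vehicle. Human HepaRG cultures received compound for 48 h, top concentration 100 uM with half-log dilutions.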

Read-out in experiment [17]: Interleukin 6 Receptor (IL6R), IL6R (gene 3570)
The experiment in a line: LTEA_HepaRG_IL6R: Life Technologies and Expression Analysis (LTEA) Assay for Interleukin 6 Receptor (IL6R) using HepaRG (AID 2283510). Summed up: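 Readout is IL6R transcript level by TaqMan qRT-PCR, normalized to three housekeeping genes and fitted bidirectionally against 0.5% DMSO controls. Human HepaRG cells received chemicals for 48 h in serum-free induction medium, highest concentration 100 uM.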

Read-out in experiment [18]: matrix metalloproteinase-3 (MMP3), MMP3 (gene 4314)
The experiment in a line: LTEA_HepaRG_MMP3: Life Technologies and Expression Analysis (LTEA) Assay for matrix metalloproteinase-3 (MMP3) using HepaRG (AID 2283519). Summed up:
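Differentiated human HepaRG cells, plated 48 h on collagen I, were exposed in duplicate for 48 h in serum-free induction medium to eight half-log concentrations up to 100 uM in 0.5% DMSO. MMP3 mRNA was quantified by TaqMan qRT-PCR, normalised to ACTB, GAPDH and POLR2A.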

Hypoxia-inducible factor 1-alpha (Homo sapiens), sequence (Q16665 whole entry, looked up): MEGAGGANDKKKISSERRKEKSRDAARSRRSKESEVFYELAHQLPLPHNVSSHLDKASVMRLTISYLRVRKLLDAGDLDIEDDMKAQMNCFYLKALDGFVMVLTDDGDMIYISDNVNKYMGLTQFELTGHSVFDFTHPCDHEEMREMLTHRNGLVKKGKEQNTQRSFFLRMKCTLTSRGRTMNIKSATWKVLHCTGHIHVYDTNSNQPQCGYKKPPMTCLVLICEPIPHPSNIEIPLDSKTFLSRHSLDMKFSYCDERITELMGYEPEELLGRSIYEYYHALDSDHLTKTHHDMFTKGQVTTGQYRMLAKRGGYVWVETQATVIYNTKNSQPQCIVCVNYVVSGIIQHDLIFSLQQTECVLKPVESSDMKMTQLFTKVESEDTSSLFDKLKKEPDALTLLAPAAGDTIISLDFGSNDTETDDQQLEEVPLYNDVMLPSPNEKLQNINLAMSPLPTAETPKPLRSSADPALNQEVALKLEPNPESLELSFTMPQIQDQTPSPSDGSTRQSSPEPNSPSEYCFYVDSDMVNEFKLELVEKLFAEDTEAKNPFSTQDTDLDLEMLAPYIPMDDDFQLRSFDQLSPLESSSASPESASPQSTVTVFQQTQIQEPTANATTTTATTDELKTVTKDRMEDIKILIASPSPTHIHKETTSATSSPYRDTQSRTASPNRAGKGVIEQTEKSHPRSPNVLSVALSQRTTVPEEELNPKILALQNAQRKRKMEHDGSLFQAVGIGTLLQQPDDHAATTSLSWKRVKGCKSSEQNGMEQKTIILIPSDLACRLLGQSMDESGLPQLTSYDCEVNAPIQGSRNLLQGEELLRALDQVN

As to `N#CC(Br)(Br)C(N)=O`, the result (in experiment [1]; in experiment [2]; in [3]; in [4]; with HGF (gene 3082); in experiment [5]) was inactive. The call in experiment [6], in [7], in [8], in experiment [9], in experiment [10] and in experiment [11] was inactive. The outcome in experiment [12] is “inactive”; in [13], “inactive”; in [14], “inactive”; in the experiment with MYC, MYC (gene 4609), “inactive”; in [15], “inactive”.

For `CCOc1cccc(C2(N3CCN(c4ccccc4)CC3)CCC(C)CC2)c1` (configuration not stated), the compound was classed as inactive (in experiment [1]; in experiment [2]; in experiment [3]; in experiment [4]; in the experiment with HGF (gene 3082); in experiment [5]). Further, the compound was classed as inactive in experiment [6], in experiment [8], in experiment [9], in experiment [10], in experiment [11] and in experiment [12]. Further, the outcome in [13] was “inactive”; in [14] it was “inactive”; in the experiment with MYC, MYC (gene 4609), “inactive”; in experiment [15] it was “inactive”.

Consider `CN(C)[C@@H]1C(=O)C(C(N)=O)=C(O)[C@@]2(O)C(=O)C3=C(O)c4c(O)cccc4[C@@](C)(O)[C@H]3C[C@@H]12`, for which the compound was called inactive (in experiment [1]; in [2]; in experiment [4]; with HGF (gene 3082); in experiment [5]; in experiment [16]). In addition, the result in experiment [6], in experiment [7], in experiment [8], in [9], in [11] and in [12] was inactive. For the same compound, the outcome in [13] is “inactive”; in experiment [14], “inactive”; in the experiment with MYC, MYC (gene 4609), “inactive”; in experiment [15], “inactive”.

Consider `Cc1ccc([N+](=O)[O-])cc1`, for which the result (in experiment [1]; in [2]; in [3]; in experiment [4]; with HGF (gene 3082); in experiment [6]) was inactive. In addition, the result in experiment [17], in experiment [8], in experiment [9], in experiment [10], in experiment [11] and in experiment [12] was inactive. Besides, the outcome in experiment [13] was “inactive”; in experiment [14] it was “inactive”; with MYC, MYC (gene 4609) it was “inactive”; in [18] it was “inactive”. The AC50 was 17.8 µM (active) in [5] and 11.3 µM (active) in experiment [15].
